The test system of the assay is Vero E6 infected with SARS-CoV-2. Put plainly: inhibition of SARS-CoV-2 cytopathic effect; higher = more antiviral protection, active = above 15. Particulars: 48 h.

The values below come from the supplement of paper PMC13380429.

Turning to `CN1CC[C@H](c2c(O)cc(O)c3c(=O)cc(-c4ccccc4Cl)oc23)[C@H](O)C1` [alvocidib], the “inhibition of SARS-CoV-2 cytopathic effect” value (“inhibition” for short) is 2.38% (inactive) (1 nM); 1.53% (inactive) (8.33 nM); 7.55% (inactive) (100 nM); -19.4% (inactive) (833.33 nM); -9.43% (inactive) (10000 nM).

In the case of `Cc1ccccc1N1CCN(S(=O)(=O)C[C@]23CC[C@H](C[C@@H]2NC(=O)[C@@H](N)CCS(C)(=O)=O)C3(C)C)CC1`, the “inhibition” value is 0.06% (inactive) (1 nM); 2.09% (inactive) (8.33 nM); 2.92% (inactive) (100 nM); 1.11% (inactive) (833.33 nM); 0.11% (inactive) (10000 nM).

As to `Cc1ccc(NC(=O)CCCCCC(=O)Nc2ccccc2N)cc1`, the “inhibition” value is 2.4% (inactive) (1 nM); 1.59% (inactive) (8.33 nM); 0.54% (inactive) (100 nM); 1.31% (inactive) (833.33 nM); 3.57% (inactive) (10000 nM).

In the case of `CCCNC(C)C(=O)Nc1ccccc1C` (stereo not given) [prilocaine], the “inhibition” value is 3.07% (inactive) (1 nM); -1.58% (inactive) (8.33 nM); -0.81% (inactive) (100 nM); 2.12% (inactive) (833.33 nM); 2% (inactive) (10000 nM).

As to `COc1cccc([C@H](O)C2CCN(CCc3ccc(F)cc3)CC2)c1OC` [volinanserin], the “inhibition” value runs as follows: (1 nM) -1.28% (inactive); (8.33 nM) -0.6% (inactive); (100 nM) -3.32% (inactive); (833.33 nM) -1.38% (inactive); (10000 nM) -2.28% (inactive).

As to `CN(C)C(=O)Oc1ccc[n+](C)c1` [mestinon], the “inhibition” value is, setting by setting: (1 nM) 4.06% (inactive); (8.33 nM) -0.26% (inactive); (100 nM) 0.13% (inactive); (833.33 nM) -2.1% (inactive); (10000 nM) -1.86% (inactive).

Regarding `CC(C)c1ccccc1S(=O)(=O)c1cc(N)c2ncccc2c1[N+](=O)[O-]`, the “inhibition” value runs as follows: (1 nM) 1.33% (inactive); (8.33 nM) 1.24% (inactive); (100 nM) 0.12% (inactive); (833.33 nM) 5.82% (inactive); (10000 nM) 9.31% (inactive).

Turning to `O=C(CCCN1CCC(O)(c2ccc(Cl)cc2)CC1)c1ccc(F)cc1` [haloperidol], the “inhibition” value is 0.65% (inactive) (1 nM); 1.48% (inactive) (8.33 nM); -0.07% (inactive) (100 nM); 0.5% (inactive) (833.33 nM); -1.23% (inactive) (10000 nM).

Consider `[Cl][Ru-]([Cl])([Cl])[Cl].[Na+].c1ccc2[nH]ncc2c1.c1ccc2[nH]ncc2c1`, for which the “inhibition” value was 2.72% (inactive) (1 nM); 0.03% (inactive) (8.33 nM); 1.2% (inactive) (100 nM); 5.02% (inactive) (833.33 nM); 18% (active) (10000 nM).

`COC(=O)C1=C(C)NC(C)=C(C(=O)OC)C1c1ccccc1[N+](=O)[O-]` [nifedipine]: the “inhibition” value is -0.99% (inactive) (1 nM); 0.14% (inactive) (8.33 nM); -0.27% (inactive) (100 nM); 3.23% (inactive) (833.33 nM); 4.43% (inactive) (10000 nM).

Turning to `O=C(c1ccc(/C=C/c2n[nH]c3ccccc23)cc1)N1CCNCC1`, the “inhibition” value was 0.11% (inactive) (1 nM); 1.26% (inactive) (8.33 nM); 0.85% (inactive) (100 nM); 0.22% (inactive) (833.33 nM); -1.99% (inactive) (10000 nM).

Consider `O=C(O)C[C@H]1CC[C@H](c2ccc(-c3ccc(Nc4ccc(C(F)(F)F)nc4)cn3)cc2)CC1`, for which the “inhibition” value was -1.27% (inactive) (1 nM); 0.84% (inactive) (8.33 nM); -0.93% (inactive) (100 nM); -2.65% (inactive) (833.33 nM); 1.98% (inactive) (10000 nM).

Take `COc1cc2c(cc1-c1c(C)noc1C)ncc1[nH]c(=O)n([C@H](C)c3ccccn3)c12`: the “inhibition” value was -7.87% (inactive) (1 nM); -7.32% (inactive) (8.33 nM); -3.13% (inactive) (100 nM); 1.38% (inactive) (833.33 nM); -8.07% (inactive) (10000 nM).

With `CCNCCS(=O)(=O)NC[C@@]1(c2ccccc2)SC(NC(=O)C(C)(C)C)=NN1C(=O)C(C)(C)C` [litronesib], the “inhibition” value reads like this: (1 nM) 2.17% (inactive); (8.33 nM) 5.24% (inactive); (100 nM) 2.46% (inactive); (833.33 nM) 0.96% (inactive); (10000 nM) 0.39% (inactive).

Consider `O=C(CBr)N1CC([N+](=O)[O-])([N+](=O)[O-])C1`, for which the “inhibition” value was 1.69% (inactive) (1 nM); -0.07% (inactive) (8.33 nM); -1.43% (inactive) (100 nM); -1.12% (inactive) (833.33 nM); 0.95% (inactive) (10000 nM).

Turning to `Cc1cccc(C)c1-n1c(=O)c2cnc(Nc3ccc(N4CCN(C)CC4)cc3)nc2n2c3ccccc3nc12`, the “inhibition” value runs as follows: (1 nM) -1.2% (inactive); (8.33 nM) -0.67% (inactive); (100 nM) -2.31% (inactive); (833.33 nM) 0.21% (inactive); (10000 nM) -3.38% (inactive).

For `Oc1ccc(Cl)c2cccnc12` [cloxyquin], the “inhibition” value was 1.22% (inactive) (1 nM); 0.37% (inactive) (8.33 nM); 2.68% (inactive) (100 nM); 3.29% (inactive) (833.33 nM); -0.16% (inactive) (10000 nM).

Take `O=C(c1ccc(Nc2nccc(-c3cc4ccccc4s3)n2)cc1)N1CCC(N2CCCC2)CC1`: the “inhibition” value runs as follows: (1 nM) 2.48% (inactive); (8.33 nM) 3.16% (inactive); (100 nM) -1.73% (inactive); (833.33 nM) 2.79% (inactive); (10000 nM) -18.6% (inactive).

On to `CCCN[C@H]1CCc2nc(N)sc2C1` [pramipexole], for which the “inhibition” value was -2.43% (inactive) (1 nM); -0.27% (inactive) (8.33 nM); -3.37% (inactive) (100 nM); -2.16% (inactive) (833.33 nM); -1.54% (inactive) (10000 nM).
